Compounds with a hit are over-represented: about 5% of the library has one in this group of screens.
CHT allo act: human CHT allosteric activation. Q9GZV3. CHT-expressing cells, membrane potential dye, choline EC20; stronger effect = higher value; LV-AA mutant CHT in HEK293 cells. B-score at 10 µM. 310,000 compounds, 0.49% hits;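 active = initial fluorescence not abnormally high and integrated response B-score, plate-corrected, over 3 SD above library mean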
ALR inh: human ALR oxidase inhibition via reduced H2O2. P55789. purified ALR, DTT oxidation, H2O2 HRP-luminol luminescence. inhibition, % (test concentration not listed). 290,000 compounds, 3.8% hits. AID 485317;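 active = mean replicate inhibition above about 79%, with every replicate also reaching it, limit read from the data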
AI-2 QS modul: modulators of Vibrio harveyi AI-2 quorum sensing system; Vibrio harveyi JMH597 AI-2 luminescence/OD600 ratio, 9 h; stronger effect = lower value; strain lacks LuxN and CqsS sensors; 0 = neutral-control median; activity change, % at 7.5 µM; 300,000 compounds, 0.4% hits; in the data active = activity change below about -75%, passing the limit was not always enough;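 note: luminescence divided by OD600 gain over 9 h not by final OD600 alone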
PREPL inhibitor: human PREPL enzyme inhibition. Q4J6C6. recombinant PREPL, fluorescence polarization activity-based probe. inhibition, % at 5.96 µM. 320,000 compounds, 0.68% hits. AID 2751; in the data active = inhibition above about 43%
Target sequence (Q4J6C6 whole entry, looked up): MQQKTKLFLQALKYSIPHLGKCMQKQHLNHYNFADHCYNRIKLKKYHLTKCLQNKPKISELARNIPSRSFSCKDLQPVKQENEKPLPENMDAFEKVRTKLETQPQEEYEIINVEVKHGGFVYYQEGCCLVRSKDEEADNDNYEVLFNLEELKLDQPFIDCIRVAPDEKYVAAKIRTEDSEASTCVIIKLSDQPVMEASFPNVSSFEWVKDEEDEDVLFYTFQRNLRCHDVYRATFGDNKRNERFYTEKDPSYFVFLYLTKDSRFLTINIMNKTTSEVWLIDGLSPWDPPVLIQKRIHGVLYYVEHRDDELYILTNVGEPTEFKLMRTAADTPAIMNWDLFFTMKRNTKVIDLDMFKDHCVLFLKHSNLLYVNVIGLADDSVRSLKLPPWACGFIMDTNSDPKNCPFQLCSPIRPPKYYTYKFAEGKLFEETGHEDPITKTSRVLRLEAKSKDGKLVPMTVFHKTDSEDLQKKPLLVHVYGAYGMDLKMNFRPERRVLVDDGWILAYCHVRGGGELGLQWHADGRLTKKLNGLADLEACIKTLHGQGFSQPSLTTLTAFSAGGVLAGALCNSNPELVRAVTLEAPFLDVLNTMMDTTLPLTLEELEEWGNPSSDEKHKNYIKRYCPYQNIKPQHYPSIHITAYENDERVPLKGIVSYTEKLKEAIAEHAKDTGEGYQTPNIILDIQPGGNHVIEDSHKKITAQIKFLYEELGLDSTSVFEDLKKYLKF
CHT block: human CHT choline transport inhibition | Q9GZV3 | CHT-expressing cells, membrane potential dye, choline response; stronger effect = lower value | B-score at 10 µM | 310,000 compounds, 0.86% hits;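 active = B-score over 3 SD under the library average, and starting fluorescence ratio not unusually high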;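 note: choline stimulus applied at its EC90 after an EC20 pre-addition; B-score computed on integrated fluorescence ratio after choline addition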
CHT act confirm: human CHT activation, confirmatory screen. shares compounds with CHT allo act. CHT-expressing cells, membrane potential dye fluorescence (FDSS); % of choline EC20–EC90 response window; HEK293 expressing CHT LV-AA mutant; choline added at its EC20. activation, % at 10 µM. 2,500 compounds, 91% hits. AID 504833;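 active = primary screen active, with duplicate mean activation above negative control mean plus 3 SD, cut at about 11% in these data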
HEK293 MP dye: activity in parental HEK293 cells lacking CHT; ratio readout change at 10 µM, hits read low; 2,500 compounds, 62% hits; membrane potential dye fluorescence (FDSS); measured after EC20 choline addition; shares compounds with CHT allo act;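 active = duplicate-averaged ratio beyond 3 SD from buffer wells, up or down, though filed actives are nearly all decreases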
Of the large screens only hits and unclear results are named; the others gave an inactive call (follow-up assays come after a bar, where shown).

CCCC12CN(C(=O)c3ccc([N+](=O)[O-])cc3)CC(C)(CN(C(=O)c3ccc([N+](=O)[O-])cc3)C1)C2=O	none | CHT act confirm 45 | HEK293 MP dye inactive
CCCCCCCCCn1c2c(c(=N)c3c1CCC3)CCCC2	none (no result: CHT allo act, ALR inh, PREPL inhibitor, CHT block)
Cc1cccc(COCC(Cc2ccccc2)N2CCN(C(=O)c3ccc(C(F)(F)F)cc3)CCC2=O)c1 (stereo unspecified)	none | CHT act confirm 35 | HEK293 MP dye inactive
O=C(CCS(=O)(=O)c1ccc(Br)cc1)NC1CCCC1	none
Cc1nc2c(C)[n+](CC(=O)c3ccccc3)ccc2n1C	none | CHT act confirm 44 | HEK293 MP dye -38
Cc1cc(C)n2nc(C(=O)Nc3ccc4c(c3)OCO4)nc2n1	CHT allo act 7.6 | CHT act confirm 30 | HEK293 MP dye -35
CCc1cc2c(N3CCN(c4ccccc4)CC3)ncnc2s1	none | CHT act confirm 16 | HEK293 MP dye inactive
Cc1csc(NC(=O)C(C)N2C(=O)c3ccccc3S2(=O)=O)n1 (stereo unspecified)	none | CHT act confirm 11 | HEK293 MP dye inactive
CCOC(=O)c1ccc(NC(=O)CSc2nc(NC(=O)c3ccccc3)c3c(C)c(C)oc3n2)cc1	none
Cc1ccc([N+](=O)[O-])c(C(=O)N/N=C/c2cccnc2)c1	none | CHT act confirm 61 | HEK293 MP dye -41
CC(Oc1ccc2ccc(=O)oc2c1)C(=O)NCCCn1ccnc1 (stereo unspecified)	none
O=C(Cc1cccs1)NCCc1csc(-c2ccccc2)n1	none (no result: ALR inh)
CCOC(=O)Cn1c2c(c(=N)c3ccccc31)CCC2	none | CHT act confirm 65 | HEK293 MP dye -51
C/C(=N\NC(=O)c1nn(C)cc1Br)c1ccncc1	CHT allo act 7.26 | CHT act confirm 16.6 | HEK293 MP dye -36.8
Cc1cccn2c(=O)c3cc(C(=O)NC4CCS(=O)(=O)C4)sc3nc12 (stereo unspecified)	CHT allo act 6.4 (no result: ALR inh) | CHT act confirm 51 | HEK293 MP dye -43
CCc1c(C)sc(NC(=O)c2ccccc2[N+](=O)[O-])c1C(N)=O	none
Cc1c(C(=O)N2CCN(C(c3ccccc3)c3ccccc3)CC2)oc2ccccc12	none (no result: CHT allo act, ALR inh, AI-2 QS modul, CHT block)
C=CCOc1cccc(/C=N/NC(=O)CN(c2cc(Cl)ccc2OC)S(=O)(=O)c2ccc(C)c([N+](=O)[O-])c2)c1	none | CHT act confirm inactive | HEK293 MP dye inactive
O=C1N(Cc2cccc(Cl)c2)C[C@@H]2C[C@@H](c3ccsc3)N3CCC[C@@]123	none | CHT act confirm 28 | HEK293 MP dye inactive
Cc1cc(OCC(=O)NCCCN2CCOCC2)c2c(C)cc(=O)oc2c1	CHT allo act 6.5 | CHT act confirm 60 | HEK293 MP dye -52
CCn1c(SCC(=O)NCc2ccccc2)nc2ccccc2c1=O	none
COc1cc(C(=O)N/N=C/c2ccsc2C)cc(OC)c1OC	none (no result: ALR inh) | CHT act confirm 19 | HEK293 MP dye inactive
CC1=Nc2ccc(C)c3nc(C)cc(c23)N1c1ccc(C)cc1	CHT allo act 8.53 | CHT act confirm 41.5 | HEK293 MP dye -59.8
CCC(=O)NCCc1nc2cc(NC(=O)c3cccc([N+](=O)[O-])c3)ccc2n1C	none (no result: PREPL inhibitor) | CHT act confirm 32 | HEK293 MP dye -26
Cc1cccc(C(=O)OCC(=O)NCc2ccco2)c1	none (no result: CHT allo act, AI-2 QS modul, CHT block)
CN(C)CCNC(=O)c1cc2c(=O)n(C)c3ccccc3c2n1C	none | CHT act confirm 42 | HEK293 MP dye -33
Cc1cc(=O)oc2cc(OCC(=O)N3CCC(O)CC3)c(Cl)cc12	none | CHT act confirm 25 | HEK293 MP dye -21
COC(=O)c1ccccc1NC(=S)NC(=O)c1ccc(C)cc1	none
O=C(CCC(=O)N1CCN(S(=O)(=O)c2ccc([N+](=O)[O-])cc2)CC1)N1CCOCC1	none (no result: CHT allo act, AI-2 QS modul, CHT block)
O=C1C2CCCN2C(=O)N1CCCN1CCN(c2cccc(Cl)c2)CC1 (stereo unspecified)	none
CC(CNC(=S)Nc1cc(F)cc(F)c1)CSc1ccc(Cl)cc1 (stereo unspecified)	none
CC(C)(C)C(=O)NCCCc1nc2ccccc2n1CCCOc1ccc(Cl)cc1	CHT allo act 12 | CHT act confirm inactive | HEK293 MP dye inactive
CNC(=O)c1ccc(CN(C)CC(=O)Nc2ccccc2C(=O)NC2CC2)cc1	none (no result: CHT allo act, AI-2 QS modul, CHT block)
CC(=O)n1nc(-c2ccncc2)nc1SCC(=O)Nc1cccc(Cl)c1	none (no result: ALR inh)
Cc1cccc(C)c1NC(=O)CN(C)C(=O)c1ccc2c(=O)n3c(nc2c1)CCC3	none (no result: CHT allo act, AI-2 QS modul, CHT block)
Cc1cc(C)n2nc(C(=O)N/N=C/c3ccc(Cl)cc3)nc2n1	none
COc1ccc(-n2cc(-c3ccccc3)[n+]3c2CCCCC3)cc1	CHT allo act 6.5 | CHT act confirm 55 | HEK293 MP dye inactive
CCc1nc(CNC(=O)C2CCC(=O)N(CCc3cccc(F)c3)C2)no1 (stereo unspecified)	none
Cc1cc(Cl)ccc1OC(C)C(=O)NCCc1ccc2c(c1)OCCO2 (stereo unspecified)	none | CHT act confirm inactive | HEK293 MP dye inactive
COc1cc(/C=N/NC(=O)c2cccc(C)c2)ccc1OCC(=O)Nc1ccccc1	none
CCOC(=O)c1c(C)[nH]c(C(=O)OCC(=O)NC2(C#N)CCCCC2)c1C	none
CC1Sc2ccc(S(=O)(=O)CCC(=O)N3CCN(c4cccc(Cl)c4)CC3)cc2NC1=O (stereo unspecified)	none
Cc1cc(C)n2nc(C(=O)Nc3ccc(S(=O)(=O)N(C)C)cc3)nc2n1	CHT allo act 8.2 | CHT act confirm 60 | HEK293 MP dye -56
N=c1c2c(n(Cc3cccc(Cl)c3)c3c1CCC3)CCCC2	CHT allo act 8.8 (no result: ALR inh) | CHT act confirm 66 | HEK293 MP dye -41
Clc1nc(-c2ccccc2)cc(-c2ccccc2)n1	none (no result: ALR inh)
COc1ccc(Nc2nc(-c3cccs3)nc3ccccc23)c(OC)c1	CHT allo act 7.99 | CHT act confirm 9.8 | HEK293 MP dye inactive
COc1ccc2oc(C(=O)OCC(=O)N(CCC#N)c3ccccc3)c(C)c2c1	none
Cc1ccc(CCC(=O)Nc2ccc(CC(=O)O)cc2)o1	none
COc1cccc(C2=NN(C(=O)c3cccs3)C(O)(C(F)(F)F)C2)c1 (stereo unspecified)	none (no result: ALR inh)
Cn1cccc1C(=O)N/N=C/c1c(Cl)cccc1Cl	none
O=C(c1ccc(OCC2CCCO2)cc1)N1CCc2ccccc2C1 (stereo unspecified)	none
CCOC(=O)N1CCN(c2nc(-c3cccs3)nc3ccccc23)CC1	CHT allo act 6.7 (no result: ALR inh) | CHT act confirm 30 | HEK293 MP dye inactive
COc1ccc(Nc2ccc3c(c2)=NC2(CCCCC2)[N+]=3[O-])cc1	CHT allo act 7.19 | CHT act confirm 50.8 | HEK293 MP dye -73.3
CN(C)C(/C=C/Nc1cccc(Br)c1)=C(C#N)C#N	none | CHT act confirm 49 | HEK293 MP dye -42
